GLS inhibitor – blocks human kidney-isoform glutaminase activity. O94925. GLS enzymatic activity, qHTS titration. Potency, µM (titrated, usually from 45.5 µM), without a hit: at the top dose activity change, negative = inhibition, usual class: inhibitors. 0.21% of 410,000 active; further: on the % scale 0 is the no-effect control and ±100 the full control effect
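Human kidney-isoform GLS in 45 mM KH2PO4 pH 8.2, 0.02% Tween-20, with compound, started with 1mM L-Glutamine (added stock). Glutamate oxidase/HRP/Amplex red coupled fluorescence read at start and after 30 min at RT.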
JMJD2A Tudor – JMJD2A Tudor domain (human) inhibition; 4.4% of 390,000 active; AlphaScreen JMJD2A-Tudor / H3K4me3 peptide binding; Potency, µM (series often up to 114 µM), without a hit: at the highest dose activity change, negative = inhibition, hits mostly inhibitors; AID 504339; further: on the % scale 0 is the no-effect control and ±100 the full control effect; nearly all actives have a fitted effect of over 50% in size
HP1b chromo inh – HP1-beta chromodomain-methylated histone interaction inhibition. AlphaScreen HP1-beta / biotin-H3K9me3 peptide binding. P83916. Potency, µM (series often up to 114 µM), without a hit: at the highest dose activity change, negative = inhibition, most hits filed as inhibitors. 0.56% of 390,000 active. AID 540317; further: nearly all actives have a fitted effect of over 70% in size
Target sequence (P83916 whole entry, looked up): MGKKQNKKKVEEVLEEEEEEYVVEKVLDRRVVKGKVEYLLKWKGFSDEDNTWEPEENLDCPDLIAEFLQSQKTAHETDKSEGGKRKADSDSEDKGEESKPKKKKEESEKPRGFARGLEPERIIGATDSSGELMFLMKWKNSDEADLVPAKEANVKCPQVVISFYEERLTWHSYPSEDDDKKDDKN
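AlphaScreen: HP1-beta (50 nM) preformed 30 min with biotin-H3(1-18)K9me3 peptide (50 nM) in PBS pH 7.4, 0.01% Tween-20. Compound added for 30 min at RT, then streptavidin donor/nickel chelate acceptor beads (10 ug/mL) for 30 min.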
G9a inh – inhibitors of human histone lysine methyltransferase G9a | Q96KQ7 | G9a H3K9 monomethylation, AlphaScreen, 2 h | Potency, µM (series often up to 102 µM), for the others: at the highest dose activity, negative = inhibition, most hits filed as inhibitors | 8.8% of 350,000 active; further: on the % scale 0 is the no-effect control and ±100 the full control effect; nearly all actives have a fitted effect of over 75% in size
Target sequence (Q96KQ7 913-1193 limits assumed): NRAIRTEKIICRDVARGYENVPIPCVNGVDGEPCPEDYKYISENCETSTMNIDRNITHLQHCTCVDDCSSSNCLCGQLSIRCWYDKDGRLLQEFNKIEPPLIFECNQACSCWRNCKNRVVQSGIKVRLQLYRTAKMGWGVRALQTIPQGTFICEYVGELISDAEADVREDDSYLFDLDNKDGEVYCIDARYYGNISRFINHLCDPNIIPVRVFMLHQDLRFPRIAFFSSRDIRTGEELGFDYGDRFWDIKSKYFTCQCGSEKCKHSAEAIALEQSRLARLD
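Compounds were preincubated with 20 nM G9a for 15 min, after which biotinylated H3K9 peptide (500 nM) and SAM (20 uM) started a 2 h room-temperature reaction. Monomethylated product was quantified by antibody-based AlphaScreen chemiluminescence.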
BAZ2B block – blocks human BAZ2B. AID 504333. Potency, µM (doses to about 114 µM), inactives show top-dose activity change, negative = inhibition, most hits filed as inhibitors. 4.4% of 360,000 active. AlphaScreen BAZ2B-H3K14Ac peptide displacement; further: on the % scale 0 is the no-effect control and ±100 the full control effect; nearly all actives have a fitted effect of over 60% in size
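Complex of BAZ2B and biotin-H3K14Ac (50 nM apiece) forms over 30 min at RT, then faces library compounds up to 110 uM for another 30 min; AlphaScreen beads added, 20 min dark incubation, luminescence read.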
The depositor's hits bear a star; ? = inconclusive; . = no result shown; ! = a repeat was not active; [ ] = another dose, or the depositor's remark. The list is not random: actives were taken first. Their share in the collection is about 10%. The call rests on the fitted dose curve; in most records, active means well fitted curve in the direction sought with a large enough effect; inconclusive means small, poorly fitted or top-dose-only effect, or another doubt; inactive means no such curve, though single readings can be large; an effect the other way counts as inactive or inconclusive. Potency means the concentration at half of the fitted maximal effect.

SMILES	GLS inhibitor	JMJD2A Tudor	HP1b chromo inh	G9a inh	BAZ2B block
CC(=NNC(=S)N1CC2CCC(CC2)C1)c1cnccn1	-11.4%	11.2µM*	?	.	.
CC(C)Oc1cccc(-c2cc(C(=O)NN3CCOCC3)c3ccccc3n2)c1	16.1%	-20.6%	1.2%	17.4%	-20.1%
CCNC(=S)NNC(=O)c1cc(-c2cccc(OC)c2)nc2ccccc12	9.7%	-0.4%	33.9%	39.8µM*	-29.3%
O=C(CSCC(=O)N1CCOCC1)Nc1ccccc1	-2.8%	2.6%	19.6%	44.7µM*	38.8%
CC(C)c1ccc(Nc2nc(CC(=O)O)cs2)cc1	1.8%	-31.7%	-13.4%	39.8µM*	-29.0%
Cc1nn(C2CCS(=O)(=O)C2)c(C)c1C=O (centres undefined)	?	12.6µM*	-13.0%	1.3%	9.3%
O=C(c1ccccc1)c1ccc(N2CCN(C(=O)c3ccc(F)cc3F)CC2)c(F)c1	-0.8%	.	.	.	.
COc1ccc(OC)c(Nc2nc(-c3sc(N)nc3C)cs2)c1	12.9%	50.1µM*	?	31.6µM*	44.7µM*
CCc1nc(C)cn1S(=O)(=O)c1cc(C)c(OC)cc1C	4.8%	-2.8%	39.4%	50.1µM*	-2.8%
O=C(c1ccc2c(c1)OCCO2)N1CCN(c2nc(-c3cccs3)nc3ccccc23)CC1	.	-20.4%	19.5%	.	.
CCCc1cc(=O)n2nc(N3CCC(C(=O)NCc4ccc(C)o4)CC3)sc2n1	-1.9%	-13.7%	59.4%	.	?
Cn1c(=O)n(CCc2ccccc2)c(=O)c2c1nc1n2CCN1c1ccc(Cl)cc1	-0.5%	2.6%	33.8%	-4.5%[59 µM]	1.7%
COc1ccccc1N=Nc1ccc(O)c2ncccc12	1.5%	44.7µM*	10µM*	44.7µM*	20µM*
CCOc1ccccc1NC(=O)N1CCN(S(=O)(=O)c2ccc3c(ccn3C)c2)CC1	0.0%	-6.6%	45.9%	8.3%[59 µM]	-3.2%
CCCC(C)C(=O)Nc1cc(S(=O)(=O)N2CCCCC2)ccc1N1CCOCC1 (centres undefined)	-3.4%	-11.7%	31.1%	3.8%[59 µM]	-3.2%
O=C(Nc1ccccc1C(=O)NCCN1CCOCC1)c1ccco1	4.6%	0.0%	19.4%	50.1µM*	-3.5%
Cc1c(N2C(=O)/C(=C3/C(=O)N(C)c4ccccc43)SC2=S)c(=O)n(-c2ccccc2)n1C	1.9%	-4.5%	25.0%	?	3.5%
CCN1/C(=C/C(=O)c2ccco2)Sc2ccccc21	-0.8%	-3.0%	69.1%	?	?
Cc1ccc2c(c1)/C(=C/c1ccccc1)C(=O)N2	-10.2%	?	-8.1%	13.1%	?
Cc1nc(CCNC(=O)CC2C(=O)NCCN2Cc2ccccc2)nc2c1CCC2 (centres undefined)	-1.8%	-25.7%	16.3%	50.1µM*	-34.3%
OC(c1cccc(Cl)c1)c1ncc(-c2cccc(C(F)(F)F)c2)[nH]1 (centres undefined)	2.4%	.	.	.	.
O=C1C2C3C=CC(C3)C2C(=O)N1c1ccncc1 (centres undefined)	4.5%	-0.7%	-2.9%	8.9%[12.7 µM]	-16.8%
CS/C(=N\S(=O)(=O)c1ccc(N)cc1)NS(=O)(=O)c1cccs1	1.1%	89.1µM*	13.8%	?	-1.6%
CCOC(=O)/C(=N\Nc1ccccc1)S(=O)(=O)c1ccccc1	2.6%	?	-6.7%	?	-6.7%
CC(C)C(=O)Nc1cccc(C(=O)Nc2nnc(CC(C)(C)C)s2)c1	-5.8%	-3.4%	40.2%	-29.7%[59 µM]	1.3%
SMILES	GLS inhibitor	JMJD2A Tudor	HP1b chromo inh	G9a inh	BAZ2B block
Cc1ccc(C(=O)CN(Cc2ccccc2)C2=NCCS2)cc1	9.3%	-4.7%	42.2%	?	-3.4%
CCCOc1ccc(CN(CCC#N)C(=S)NC(=O)c2ccccc2)cc1	-12.8%	-22.7%	12.1%	?	?
O=C(NC(=S)Nc1cc([N+](=O)[O-])ccc1O)c1cccnc1	31.5%	-4.1%	5.7%	11.2µM*	2.3%
O=C(NNC(=O)c1cccc(-n2cccc2)c1)c1ccc(F)cc1	0.0%	?	-22.2%	0.9%[12.7 µM]	39.8µM*
Cc1ccc(/C=N/NC(=O)c2cc(-c3ccncc3)nc3ccccc23)o1	4.9%	-34.5%	26.8%	44.7µM*	?
COc1ccc(OC)c(Nc2nc(NCc3ccco3)c3ccccc3n2)c1	5.0%	50.1µM*	?	?	39.8µM*
Cc1ccc(C2=NN=C(NC(=O)C(F)(F)F)SC2)cc1	0.9%	-29.3%	-2.6%	28.2µM*	-2.2%
COc1ccc(NC(=O)Cn2c(=O)nc(-c3ccccc3)c3ccccc32)cc1OC	7.0%	-20.9%	32.6%	25.4%[59 µM]	-5.1%
CC(C)(c1ccc(O)c([N+](=O)[O-])c1)c1ccc(O)c([N+](=O)[O-])c1	10.5%	56.2µM*	?	.	.
O=C(NNC(=S)NC(=O)c1cccnc1)c1ccc(Cl)cc1	10.8%	?	-17.4%	22.4µM*	9.2%[57.1 µM]
CC(=O)[C@@H]1[C@@H]2C(=O)N(c3ccccc3F)C(=O)[C@@H]2[C@H]2c3ccccc3C=NN12	134.2%	-11.5%	35.7%	50.1µM*	-1.7%
Cc1ccc(CN2CCSc3ccc(C(=O)N4CCN(c5ccc(Cl)cc5)CC4)cc32)cc1	-6.3%	?	6.1%	3.16µM*	-37.4%
Cc1ccc(C)c2[nH]c(=O)c(CN(Cc3cccs3)C(=S)NCc3ccco3)cc12	-3.4%	-23.3%	0.3%	0.4%[59 µM]	-1.3%
O=C1N=c2ccccc2=C1c1sc(=S)n(NC(=O)c2ccccc2)c1O	-2.3%	-17.2%	11.6%	39.8µM*	?
CCCC(=O)NC(c1ccccc1)c1c(O)ccc2ccccc12 (centres undefined)	7.3%	-15.1%	4.0%	37.8%	-4.2%
CC1=C(C(=O)N(C(C)C)C(C)C)CC(CC(=O)NC(c2ccccc2)c2ccccc2)C(=O)N1CCCN1CCCC1=O (centres undefined)	-0.5%	.	.	.	.
O=C(N=C1SC2CS(=O)(=O)CC2N1c1ccc(Cl)cc1Cl)C1CCCO1 (centres undefined)	2.3%	-3.4%	36.8%	3.1%	-6.8%
O=C1CCCC2=C1C(c1ccc(O)c(O)c1)c1c(ccc3ncccc13)N2 (centres undefined)	?	-18.8%[11.4 µM]	?	3.55µM*	44.7µM*

Screening data from PubChem BioAssay.
